The whole screen tested about 190,000 compounds, of which about 4,000 (2.1%) were called active. Rule as the data show it: active = inhibition above about 58%; inactive = the rest, inconclusive results apart; tested in S. cerevisiae. For the sample, actives were picked, then their nearest neighbours and some compounds at random.
Experiment: growth inhibition of WT strain, primary screen, mitochondrial fusion inhibitor project, WT and mutant strains, chemical genetic (AID 1362)
Conditions: mitochondrial fusion phenotypic screen, at 10 µM
[1] = WT strain, growth inhibition, stronger effect = higher value

| Compound | inhibition [1] | inhibition (mutant strain inhibition) |
| --- | --- | --- |
| CCOc1ccc(-c2n[nH]c(C)c2-c2ccccn2)c(O)c1 | -20.5% (inactive) | 3.26% |
| O=C(CN1CCN(S(=O)(=O)c2ccc(Cl)s2)CC1)NCc1ccc(Cl)cc1 | 61.7% (active) | -2.81% |
| COc1ccc(CNc2c(CO)cnc3c2cnn3C)cc1 | 4.76% (inactive) | 3.68% |
| Cc1nn(C)cc1/C=N/NC(=O)c1sc2ccccc2c1Cl | -10.9% (inactive) | 2.17% |
| CCn1c(SCc2ccc(C)cc2)nnc1-c1nn(-c2ccccc2)ccc1=O | 4.19% (inactive) | -13.4% |
| CCCCCC(=O)Nc1ccc(-c2cn3cccnc3n2)cc1 | 10.4% (inactive) | 10.5% |
| CCC(C)(C)c1ccc(Oc2ccc(NC(=O)COC(=O)C3=COCCO3)cc2)cc1 | 60.5% (active) | 33.7% |
| N#Cc1c(N)nc2c(c1N)CC(C(F)(F)F)O2 (centres undefined) | -7.69% (inactive) | 1.1% |
| Cc1ccc(COc2ccc(C(=O)NN)cc2)cc1 | 18.5% (inactive) | 22.2% |
| COc1ccc(-c2cc(-c3ccc(N)cc3)nc(N)c2C#N)cc1OC | 42.1% (inactive) | -0.07% |
| O=C(c1ccc2c(c1)OCO2)N1CCN(C(=O)c2ccco2)CC1 | -13.2% (inactive) | -33.3% |
| C=CCNc1ncnc2ccc(Br)cc12 | 6.92% (inactive) | 5.26% |
| O=C(CSc1nnc(-c2cccs2)n1Cc1ccccc1)N1CCc2ccccc2C1 | 70.4% (active) | 40.2% |
| Cc1cccc2cc3c(N)c(C(=O)N4CCCc5ccccc54)sc3nc12 | 62.1% (active) | 57.1% |
| CCn1c(N)c(Br)c(=O)[nH]c1=O | -1.38% (inactive) | 6.81% |
| OC(COc1ccc2ccccc2c1)Cn1cncn1 (centres undefined) | 4.91% (inactive) | -2.41% |
| O=C(CN1CCN(C2CCCCC2)CC1)Nc1ccccc1N1CCCCC1 | 6.93% (inactive) | 0.36% |
| Cc1cc(/C=N/NC(=O)c2cccnc2)c(C)n1CC(C)C | -2.78% (inactive) | -1.44% |
| NS(=O)(=O)c1ccc(NC(=O)COC(=O)c2c3c(nc4ccccc24)/C(=C\c2ccc4c(c2)OCO4)CCC3)cc1 | 17.8% (inactive) | -3.76% |
| Cc1ccc(C(=O)OC2CCCN(C)C2)cc1 (centres undefined) | -13.6% (inactive) | -3.26% |
| O=C(Nc1ccccc1N1CCCCC1)c1ccc2nccnc2c1 | 26.1% (inactive) | 32.9% |

| Compound | inhibition [1] | inhibition (mutant strain inhibition) |
| --- | --- | --- |
| CC1CN(/C=C/C(=O)C(F)(F)F)CC(C)O1 (centres undefined) | -25.3% (inactive) | 4.39% |
| Cc1nc2ccccc2nc(C)c1=NOCc1ccc(Cl)cc1Cl | 67.9% (active) | 2.92% |
| c1n[nH]c(NCc2ccc3c(c2)OCO3)n1 | 76.9% (active) | 23% |
| OCC1(Cc2ccccc2)CCN(Cc2cc3ccccc3o2)CC1 | 24.3% (inactive) | 36.2% |
| O=C(NCc1ccc(Cl)cc1)NCc1ccc(Cl)cc1 | 4.16% (inactive) | 4.87% |
| N/C(=N\OC(=O)Nc1ccc(Cl)c(Cl)c1)c1ncc(C(F)(F)F)cc1Cl | 80.3% (active) | 78.5% |
| CCOC(=O)c1ccc[n+](CC(=O)Nc2ccccc2OC(F)F)c1 | -21.9% (inactive) | -5.87% |
| Cc1ccc2[nH]c(=O)c(CN(CC3COCCO3)C(=O)Nc3ccccc3C)cc2c1 (centres undefined) | -8.31% (inactive) | 8.92% |
| CCN1CCN(CC(=O)c2cc(OC)c(OC)c(OC)c2)CC1 | -2.06% (inactive) | -0.71% |
| Cc1cccc(NC(=O)c2nnn(-c3cccc(C(F)(F)F)c3)c2N)c1 | -4.08% (inactive) | -7.16% |
| COc1cc(/C=C/C(=O)OCC(=O)NC(=O)NCc2ccccc2)ccc1OCC#N | 6.54% (inactive) | 3.13% |
| O=[N+]([O-])c1ccc(Sc2n[nH]c(-c3ccco3)n2)nc1 | -3.94% (inactive) | -1.1% |
| COc1cccc(NC(=O)COC(=O)CCOc2ccccc2OC)c1 | -0.47% (inactive) | -4.38% |
| CCOc1ccc2c(c1)C(c1ccc(C)cc1)=NNC(c1ccc(C)cc1)=N2 | 45.3% (inactive) | 35.7% |
| CC1(c2ccccc2)CC(C)(C)N(C(=O)c2cc([N+](=O)[O-])cc([N+](=O)[O-])c2)c2ccccc21 (centres undefined) | 57% (inactive) | 35.9% |
| O=C(c1ccc(Cl)c([N+](=O)[O-])c1)N1CCN(c2ccccc2)CC1 | 65.8% (inactive) | 70.4% |
| COc1cccc2sc(N(CCCN(C)C)C(=O)C(c3ccccc3)c3ccccc3)nc12 | 96.8% (active) | 88.8% |
| CC1(c2cccc([N+](=O)[O-])c2)CC(C)(C)N(C(=O)c2ccccc2)c2ccccc21 (centres undefined) | 75.8% (active) | 33.1% |
| NC(=O)c1sc2nc3c(c(-c4ccccc4)c2c1N)CCC3 | -6.05% (inactive) | -18.6% |
| COc1ccc(NC(=O)Nc2ccc3nsnc3c2)cc1 | 23.1% (inactive) | -36.8% |
| Cc1cc(C)cc(C(=O)NC2C(=O)N3C(C(=O)O)=C(CSc4nnc(C)s4)CSC23)c1 (centres undefined) | 4% (inactive) | -0.51% |

From PubChem BioAssay AID1362 (SRMLSC, 2008)
